Source: PubChem BioAssay AID651711 (Broad Institute, 2012)
The campaign covered roughly 350,000 compounds. About 180 (0.051%) were called active.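 The calls were made as follows: active = mean replicate inhibition above about 25%, with every replicate also reaching it (limit read from the data, passing the limit was not always enough); inconclusive = only one of those two criteria met; inactive = neither criterion met.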 This excerpt belongs to a sample that is enriched for actives.

Target: Protein disulfide-isomerase A6 (Homo sapiens) (UniProt Q15084)
Experiment: ERp5 (PDIA6) reductase activity blockers – biochemical, turbidity, absorbance 650 nm, single point, primary screen (AID 651711)
Conditions: ERp5 insulin aggregation, 90 min, at 9.99 µM, active compounds read high

Chain of Protein disulfide-isomerase A6 (Homo sapiens) (Q15084 whole entry, looked up): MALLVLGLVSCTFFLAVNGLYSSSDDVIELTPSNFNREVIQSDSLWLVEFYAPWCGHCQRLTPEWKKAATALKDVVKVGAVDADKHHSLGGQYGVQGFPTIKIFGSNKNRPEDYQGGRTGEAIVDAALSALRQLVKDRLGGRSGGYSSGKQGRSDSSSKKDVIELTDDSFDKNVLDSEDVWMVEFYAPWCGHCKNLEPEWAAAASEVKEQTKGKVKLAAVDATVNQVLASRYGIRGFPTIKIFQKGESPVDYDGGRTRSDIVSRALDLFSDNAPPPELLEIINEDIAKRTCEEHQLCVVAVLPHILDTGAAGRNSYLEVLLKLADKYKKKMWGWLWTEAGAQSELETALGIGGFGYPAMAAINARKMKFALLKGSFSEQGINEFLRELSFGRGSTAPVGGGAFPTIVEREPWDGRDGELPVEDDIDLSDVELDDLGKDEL

inhibition, inactive:
O=C(Cc1cccnc1)N1CC(=O)N2[C@@H](CO)[C@H](c3ccc(C#CC4CC4)cc3)[C@@H]2C1 1.76%
C[C@H]1CN([C@@H](C)CO)C(=O)c2cccc(NC(=O)Nc3ccc(F)cc3)c2O[C@@H]1CN(C)C(=O)Nc1ccc2c(c1)OCO2 4.97%
CCC(=O)Nc1ccc2c(c1)OC[C@@H](C)N(Cc1cncnc1)C[C@H](C)[C@@H](OC)CN(C)C2=O 1.32%
O=C(C[C@@H]1CC[C@H](NC(=O)NC2CCCCC2)[C@H](CO)O1)NCc1ccc(F)cc1 -0.201%
C[C@@H]1CN([C@@H](C)CO)C(=O)Cc2cc(NC(=O)C3CCCCC3)ccc2O[C@@H]1CN(C)Cc1ccc(C(=O)Nc2ccccc2N)cc1 -3.91%
Cc1noc(C)c1NC(=O)N(C)C[C@@H]1Oc2ccc(NC(=O)C3CC3)cc2C(=O)N([C@H](C)CO)C[C@@H]1C 7.46%
Cc1ccc(-c2ccccc2[C@H]2[C@@H](C#N)N(c3ncc(-c4ccccc4)s3)[C@@H]2CO)cc1 -0.798%
COc1ccc(Br)cc1/C=N/Nc1ccc(S(=O)(=O)Nc2ccccc2C(=O)O)cc1[N+](=O)[O-] -6.38%
COc1ccc(C#Cc2ccc([C@@H]3[C@@H](CO)N4C(=O)CN(C(=O)c5ccc(F)cc5)C[C@@H]34)cc2)cc1 6.45%
Cc1ccc(S(=O)(=O)Nc2ccc3c(c2)C(=O)N([C@@H](C)CO)C[C@H](C)[C@H](CN(C)C(=O)Nc2ccc(C(F)(F)F)cc2)O3)cc1 -3.11%
C[C@@H]1CN([C@H](C)CO)C(=O)c2cc(NS(=O)(=O)c3ccc(F)cc3)ccc2O[C@@H]1CN(C)C(=O)Nc1cccc2ccccc12 13.7%
C[C@@H]1CN([C@H](C)CO)C(=O)c2cc(-c3ccc(F)cc3)cnc2O[C@@H]1CN(C)C(=O)C1CCC1 1.7%
C[C@@H]1CCCCO[C@@H](CN(C)Cc2ccccc2)[C@H](C)CN([C@H](C)CO)C(=O)c2cc(NC(=O)Nc3cccc4ccccc34)ccc2O1 0.587%
CO[C@H]1CN(C)C(=O)c2ccc(NC(=O)CC(F)(F)F)cc2OC[C@H](C)N(C(=O)C2CC2)C[C@H]1C 3.96%
CCS(=O)(=O)N1[C@H](CO)[C@@H](c2ccc(C#CC(C)C)cc2)[C@@H]1C#N 0.717%
CO[C@H](CN(C)C(=O)c1ccc2c(c1)OCO2)[C@H](C)CN([C@@H](C)CO)S(=O)(=O)c1ccc(Cl)cc1 3%
N#C[C@@H]1[C@H](c2ccccc2-c2ccc(F)cc2)[C@@H](CO)N1c1ncc(-c2ccccc2)s1 3.09%
O=C(N[C@@H]1CC[C@@H](CCn2cc(-c3ccccn3)nn2)O[C@@H]1CO)c1ccccc1 -2.15%
COc1ccc2c3c([nH]c2c1)[C@@H](CO)N(Cc1cc(F)ccc1F)CC31CN(C(=O)C2CCC2)C1 0.016%
COc1ccccc1C#Cc1cnc2c(c1)C(=O)N([C@H](C)CO)C[C@H](C)[C@H](CN(C)S(=O)(=O)c1cn(C)cn1)O2 -2.62%
O=C(NCC[C@H]1CC[C@@H](NC(=O)C2CCCC2)[C@@H](CO)O1)c1cc(Cl)cc(Cl)c1 -0.154%
C[C@@H]1CN([C@@H](C)CO)C(=O)c2cc(NS(=O)(=O)c3ccccc3)ccc2O[C@@H]1CN(C)Cc1ccc(C(=O)O)cc1 -2.81%
COC(=O)[C@@H]1[C@@H](CO)[C@@H]2Cn3c(ccc(-c4ccc(OC)cc4)c3=O)[C@@H]2N1S(C)(=O)=O 4.09%
CO[C@@H]1CN(C)C(=O)c2cc(NC(=O)c3ccccc3F)ccc2OC[C@@H](C)N(CC2CC2)C[C@H]1C -2.62%
CCC(=O)N1C[C@@H](O)COC[C@H]2O[C@H](CC(=O)NCC3CCCCC3)CC[C@@H]21 -3.78%
COc1ccc2c3c([nH]c2c1)[C@@H](CO)N(Cc1ccccc1F)CC31CN(C(=O)C2CC2)C1 5.63%
C[C@H](CO)N1C[C@H](C)[C@H](CN(C)Cc2ccc(C(=O)O)cc2)OCc2cn(nn2)CCCC1=O -4.21%
CN1C(=O)c2cc(NC(=O)c3cnccn3)ccc2OC[C@H]2O[C@@H](CC(=O)NCC3CCCCC3)CC[C@@H]21 -4.79%
CO[C@@H]1CN(C)C(=O)c2cc(NC(=O)c3ccccc3F)ccc2OC[C@H](C)N(C(C)=O)C[C@@H]1C 3.35%
CO[C@@H]1CN(C)C(=O)c2ccc(NC(=O)NC(C)C)cc2OC[C@@H](C)N(Cc2ccc(-c3ccccn3)cc2)C[C@H]1C -3.96%
Cn1cnc(S(=O)(=O)N2C[C@@H](O)COC[C@H]3O[C@@H](CC(=O)NCc4ccc(F)cc4)CC[C@@H]32)c1 -0.766%
COc1ccc2c3c(n(C)c2c1)[C@@H](CO)N(CC1CC1)CC31CCN(C(=O)c2ccc3c(c2)OCO3)CC1 -0.398%
C[C@H](CO)N1C[C@H](C)[C@@H](CN(C)C(=O)Cc2ccncc2)Oc2ncc(C3=CCCCC3)cc2C1=O 4.38%
O=C(N[C@@H]1C=C[C@@H](CC(=O)N2CCOCC2)O[C@H]1CO)c1ccccn1 2.34%
COCC(=O)Nc1ccc2c(c1)C(=O)N(C)[C@@H]1CC[C@@H](CC(=O)NCCCN(C)C)O[C@@H]1CO2 -2.7%
O=C(NCC[C@@H]1CC[C@@H](NS(=O)(=O)c2cccc(F)c2)[C@H](CO)O1)C1CC1 -3.52%
CN(C)C(=O)[C@@H]1[C@@H](CO)[C@@H]2Cn3c(ccc(-c4ccncc4)c3=O)[C@H]1N2C(=O)NC1CCCC1 -2.64%
CCCN1C[C@H](C)[C@@H](OC)CN(C)C(=O)c2cc(NS(=O)(=O)CC)ccc2OC[C@H]1C -4.64%
C[C@@H]1CN([C@H](C)CO)C(=O)Cc2cc(NC(=O)Nc3cccc4ccccc34)ccc2O[C@H]1CN(C)C(=O)Nc1ccc2c(c1)OCO2 -12.4%
